From PubChem BioAssay (NCATS)
Records with an inconclusive call do not appear. Active and inactive are the calls of the source. Unless noted, calls come from the whole dose curve; as a rule, active = well fitted curve in either direction with a large enough effect (not every such curve was filed as active); inconclusive = small, poorly fitted or top-dose-only effect, or another doubt; inactive = flat fitted curve, though single readings scatter.

How the values were obtained:
[1] = AP1 Signaling Pathway (AID 357); details: ME-180 AP-1-bla reporter, EGF-induced, beta-lactamase ratio, 5 h; at 17.2 µM (top of the series) unless noted;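 note: ME-180 reporter cells stimulated with EGF at its EC50 level; % is set by controls: 0 for no effect and ±100 for the full control effect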
Method in brief: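 Cells are seeded overnight, exposed to compound titrations and an EC50 level of EGF for 5 hours at 37 °C, then loaded with CCF4 dye for 2.5 hours. Beta-lactamase activity under the AP-1 element is read as a blue/green ratio.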

[2] = NFAT Signaling Pathway (AID 444); details: Jurkat NFAT-bla M1, carbachol, beta-lactamase ratio, 5 h; at 17.2 µM (top of the series) unless noted;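 note: carbachol stimulus at about its EC50 of 1 µM final; % is set by controls: 0 for no effect and ±100 for the full control effect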
Method in brief: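 Jurkat cells carrying an NFAT-driven β-lactamase reporter and co-transfected muscarinic M1 receptor were treated with compound plus carbachol (1 uM final, an EC50 level) for 5 h at 37 °C. CCF4 loading followed for 1 h at RT; 460/530 nm ratio gave %activity.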

[3] = Stat Signaling Pathway (AID 446); details: ME-180 SIE beta-lactamase reporter, IL-6 stimulated, 5 h; at 17.2 µM (top of the series) unless noted;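 note: ME-180 cervical cancer cells given 40 pM IL-6 alongside compound; SIE-controlled beta-lactamase reporter measured as 460/530 nm FRET emission ratio; % is set by controls: 0 for no effect and ±100 for the full control effect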
Method in brief: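 Normalization used AC90 stimulation (300 pM IL-6) and AC90 inhibition (125 nM pan-JAK inhibitor at 40 pM IL-6). The underlying signal is SIE-driven beta-lactamase in ME-180 cells after 5 h IL-6 exposure with compound.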

[4] = target: Glucocorticoid receptor (Homo sapiens) (UniProt P04150); assay: GR-GFP Redistribution (AID 450;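 active = compounds whose dose series gives a full or clear partial fitted curve of increased nuclear translocation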; note: potency is the fitted concentration of half-maximal effect)
[5] = target: Glucocorticoid receptor (Homo sapiens) (UniProt P04150); assay: GR-EFC Redistribution (AID 451; calls by dose curve; note: potency is the fitted concentration of half-maximal effect); details: CHO-K1 GR-EFC translocation, beta-gal luminescence, 2 h
Method in brief: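 CHO-K1 cells stably expressing nuclear-localized β-gal enzyme acceptor and GR fused C-terminally to the enzyme donor fragment; ligand-driven nuclear translocation restores β-gal by complementation. Compounds titrated up to 46 uM final, 2 h at 37 °C; luminescence read.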

[6] = target: Mitogen-activated protein kinase 10 (Mus musculus) (UniProt Q61831); assay: JNK3 AlphaScreen Assay (AID 530);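 note: kinase came from lysate of stimulated human HepG2 cells; signal reports phosphorylation of biotinylated GST-cJun 1-79 at Ser73 with 10 µM ATP; % is set by controls: 0 for no effect and ±100 for the full control effect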
Method in brief: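 Phosphorylation of biotinylated GST-cJun(1-79) at Ser73 is measured by AlphaScreen proximity luminescence. Enzyme is JNK3 in HepG2 lysates activated with interleukin-1beta and tumor necrosis factor alpha; ATP is 10 uM final.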

[7] = target: 3',5'-cyclic-AMP phosphodiesterase 4B (Homo sapiens) (UniProt Q07343); assay: qHTS Assay for Inhibitors of PDE-IV (AID 607; active = well fitted activation curve with a large enough effect in the main read-out, with a control signal flat, not every such curve was filed as active; note: % of control where 0% means no effect)
Method in brief: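 HEK293 ACTOne cells with CNG channel (1000/well), endogenous PDE4; membrane potential dye, compounds up to 22.9 uM final. Fluorescence Ex 535/Em 590; RO 20-1724 (100 uM final) as reference.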

[8] = qHTS Assay for Identification of Small Molecule Antagonists for NFkB Signaling Pathway (AID 895; active = well fitted inhibition curve with a large enough effect in the signal ratio, with a control signal flat, not every such curve was filed as active; the % refers to the signal ratio; note: potency is the fitted concentration of half-maximal effect)
Method in brief: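 NFkB-bla ME-180 cervical carcinoma cells with beta-lactamase reporter under NFkB response element; compounds added, then TNF alpha at 10 pM final (EC50), 5 h at 37 C. LiveBLAzer substrate 2 h, room temperature; emission 460/530 nm at 405 nm excitation.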

[9] = qHTS Assay for Identification of Small Molecule Agonists for Hypoxia Response Element Signaling Pathway (AID 914; active = well fitted activation curve with a large enough effect in the signal ratio, with a control signal flat, not every such curve was filed as active; the % refers to the signal ratio; note: potency is the fitted concentration of half-maximal effect; for activation: % of control where 0% means no effect); details: ME-180 (cervical carcinoma) HRE-bla reporter, beta-lactamase ratio, CoCl2, 17 h; activation: active compounds read high
Method in brief: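 Reporter activity (beta-lactamase, CCF4 460nm/530nm ratio) in HRE-bla ME-180 cells is recorded after 17 h compound exposure with EC50 CoCl2 at 37 degrees Celsius. AC50 values come from titration data.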

[10] = qHTS Assay for Identification of Small Molecule Agonists for Thrombopoietin (TPO) Signaling Pathway (AID 917; active = well fitted curve in the direction sought with a large enough effect; an effect the other way counts as inactive or inconclusive; note: potency is the fitted concentration of half-maximal effect)
Method in brief: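 Ba/F3 (mouse) + hTPO receptor + GpIIb-promoter luciferase; IL-3 withdrawn overnight; compound + 26 pM TPO (EC50), 24 hrs, 37 C, 5% CO2; Steadylite luminescence, 10 min RT.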

[11] = target: Muscarinic acetylcholine receptor M1 (Rattus norvegicus) (UniProt P08482); assay: qHTS Assay for Antagonists of Acetylcholine Muscarinic M1 Receptor: Kinetic Measurement of Intracellular Calcium Response (AID 943; active = well fitted curve in the direction sought with a large enough effect; an effect the other way counts as inactive or inconclusive;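 note: Fluo-4 calcium signal as peak divided by basal fluorescence over 4 min; nearly all actives have a fitted effect of over 75% in size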)
Method in brief: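 Antagonism is measured as inhibition of the carbachol-evoked calcium rise in CHO cells transfected with rat M1. Cells are dye-loaded, exposed to compound for 10 min, then stimulated with 100 nM carbachol (EC80).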

[12] = target: Pyruvate kinase (Leishmania mexicana) (UniProt Q27686); assay: qHTS Validation Assay for Inhibitors of Leishmania Mexicana Pyruvate Kinase (AID 945; active = well fitted curve in the direction sought with a large enough effect; an effect the other way counts as inactive or inconclusive;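 note: 0% = DMSO only neutral control wells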)
Method in brief: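 Mutant LmPYK (E451W), 0.2 nM, plus 0.5 mM PEP and 0.1 mM ADP in 50 mM imidazole pH 7.2 containing 0.01% Tween 20 and 0.05% BSA. Incubated 1 h at room temperature; luminescence via PKLight, normalized to DMSO.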

[13] = target: Pyruvate kinase PKM (Homo sapiens) (UniProt P14618); assay: qHTS Assay for Activators of Human Muscle Pyruvate Kinase (AID 954; active = well fitted curve in the direction sought with a large enough effect, not every such curve was filed as active;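 note: 0% = uninhibited enzyme and -100% = no enzyme or full thiadiazolimine inhibition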)
Method in brief: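 Compound pinned into substrate mix (0.5 mM PEP, 0.1 mM ADP), then 0.1 nM PKM2 added; 1 h, RT. Stop/detection luciferase reagent added, luminescence read. Normalized to no-inhibition and no-enzyme or reference-inhibitor controls.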

[14] = target: Alpha-galactosidase A (Homo sapiens) (UniProt P06280); assay: Counterscreen for Glucocerebrosidase Inhibitors: qHTS Assay for Human alpha-Galactosidase at pH 4.5 (AID 992; active = well fitted curve in the direction sought with a large enough effect; an effect the other way counts as inactive or inconclusive; note: 0% is about no effect)
Method in brief: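 Steps: enzyme (2 nM final), then compound across 0.7 nM to 77 uM, then 80 uM fluorogenic galactopyranoside substrate; incubate 20 min at room temperature; quench at pH 10; measure fluorescence at 365/440 nm.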

[15] = target: Guanine nucleotide-binding protein G(i) subunit alpha-1 (Homo sapiens) (UniProt P63096); assay: qHTS Assay for Inhibitors of RGS12 GoLoco Motif Activity (Green Fluorophore) (AID 879; active = well fitted curve in the direction sought with a large enough effect; an effect the other way counts as inactive or inconclusive;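 note: 0% = labeled peptide with Gαi1 and full inhibition = labeled peptide alone without protein; negative values mean loss of peptide binding seen as reduced polarization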)
Method in brief: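 A drop in FITC polarization marked displacement of the FITC-tagged RGS12 GoLoco peptide (10 nM) from Gαi1 (50 nM). Compounds were incubated 10 min at room temperature in Tris pH 7.5 buffer containing 150 mM NaCl, 0.1 mM GDP and 0.05% NP40; unlabeled peptide titration served as control.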

[16] = Confirmation and Secondary Assay for Modulators of Hemoglobin Beta Chain Splicing at IVS2 654 locus (AID 910; active = well fitted curve in the direction sought with a large enough effect; an effect the other way counts as inactive or inconclusive;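 note: per-well total GFP intensity by laser scanning cytometry after 2-day treatment; % of control where 0% means no effect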)
Method in brief: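 HeLa cells stably carrying EGFP interrupted by mutant beta-globin IVS2-654 intron (CMV-driven) were treated with compound for 2 days at 37C; corrected splicing was scored as total peak GFP intensity per well (488 nm excitation, 500-520 nm emission).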

[17] = Confirmation and Secondary Assay for Modulators of Hemoglobin Beta Chain Splicing at IVS2 705 locus (AID 930; active = well fitted curve in the direction sought with a large enough effect; an effect the other way counts as inactive or inconclusive;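 note: HeLa cells stably expressing the EGFP-705 splicing reporter; GFP fluorescence per well restored by corrected splicing of the IVS2-705 intron in EGFP; % of control where 0% means no effect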)
Method in brief: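 Stable HeLa line with EGFP disrupted by mutant beta-globin intron 2 (705). Overnight attachment, then 2 days of compound at 37C, 5% CO2. Signal: peak GFP intensity summed over objects 5-250 µm.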

[18] = target: alpha-glucosidase (Oryza sativa, rice) (UniProt Q653V4); assay: Counterscreen for Glucocerebrosidase Inhibitors: qHTS Assay for Rice alpha-Glucosidase at pH 5.0 (AID 997; active = well fitted curve in the direction sought with a large enough effect; an effect the other way counts as inactive or inconclusive;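 note: 0% = full activity with enzyme and -100% = basal without enzyme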)
Method in brief: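 Endpoint fluorogenic assay at pH 5.0: compounds (0.7 nM to 77 uM) titrated against 4 nM rice enzyme and 400 uM 4-MU-alpha-glucoside for 20 min at room temperature; NaOH/glycine stop, read ex 365/em 440 nm, Hill-fitted AC50.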

[19] = target: Cytochrome P450 3A4 (Homo sapiens) (UniProt P08684); assay: qHTS Assay for Activators of Cytochrome P450 3A4 (AID 885; active = well fitted curve in the direction sought with a large enough effect; an effect the other way counts as inactive or inconclusive; note: nearly all actives have a fitted effect of over 65% in size)
Method in brief: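 Human CYP3A4 dealkylates Luciferin-PPXE to luciferin, which luciferase detection converts to light. Substrate was at its KM (25uM), buffer 200mM KPO4, reaction 60 min at RT.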

Chain of Glucocorticoid receptor (Homo sapiens) (P04150 whole entry, looked up, the tested form may be a part): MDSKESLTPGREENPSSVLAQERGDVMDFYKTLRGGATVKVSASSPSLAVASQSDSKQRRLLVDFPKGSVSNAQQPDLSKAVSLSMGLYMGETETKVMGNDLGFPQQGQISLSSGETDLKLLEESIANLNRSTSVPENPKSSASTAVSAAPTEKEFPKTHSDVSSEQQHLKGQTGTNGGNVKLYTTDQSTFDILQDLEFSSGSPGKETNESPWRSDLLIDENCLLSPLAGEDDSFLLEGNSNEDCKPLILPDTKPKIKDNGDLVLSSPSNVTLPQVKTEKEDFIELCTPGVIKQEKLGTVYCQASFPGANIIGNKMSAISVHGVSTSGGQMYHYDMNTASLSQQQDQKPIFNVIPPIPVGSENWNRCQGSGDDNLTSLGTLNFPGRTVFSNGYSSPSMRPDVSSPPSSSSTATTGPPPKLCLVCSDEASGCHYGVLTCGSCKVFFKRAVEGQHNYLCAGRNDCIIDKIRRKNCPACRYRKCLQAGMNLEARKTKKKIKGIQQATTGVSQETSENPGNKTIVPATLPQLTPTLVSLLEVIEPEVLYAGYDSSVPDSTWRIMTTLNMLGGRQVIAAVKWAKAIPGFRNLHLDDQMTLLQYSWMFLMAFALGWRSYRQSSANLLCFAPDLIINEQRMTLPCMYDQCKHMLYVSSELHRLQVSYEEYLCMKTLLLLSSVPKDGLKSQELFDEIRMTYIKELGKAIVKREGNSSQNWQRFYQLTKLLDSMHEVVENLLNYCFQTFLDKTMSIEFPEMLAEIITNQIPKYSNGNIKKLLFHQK
Chain of Alpha-galactosidase A (Homo sapiens) (P06280 whole entry, looked up): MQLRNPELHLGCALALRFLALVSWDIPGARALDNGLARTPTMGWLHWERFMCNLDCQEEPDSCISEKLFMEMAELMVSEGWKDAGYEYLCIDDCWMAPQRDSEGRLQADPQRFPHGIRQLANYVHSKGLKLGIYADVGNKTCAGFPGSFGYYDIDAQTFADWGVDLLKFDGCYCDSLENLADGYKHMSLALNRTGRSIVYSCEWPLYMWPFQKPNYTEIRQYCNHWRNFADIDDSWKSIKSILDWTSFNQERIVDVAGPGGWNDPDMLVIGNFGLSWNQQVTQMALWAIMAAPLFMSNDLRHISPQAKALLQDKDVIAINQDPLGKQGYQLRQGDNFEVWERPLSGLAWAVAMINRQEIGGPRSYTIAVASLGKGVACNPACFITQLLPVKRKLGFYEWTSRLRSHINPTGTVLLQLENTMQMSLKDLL
Chain of Pyruvate kinase (Leishmania mexicana) (Q27686 2-499 E452W): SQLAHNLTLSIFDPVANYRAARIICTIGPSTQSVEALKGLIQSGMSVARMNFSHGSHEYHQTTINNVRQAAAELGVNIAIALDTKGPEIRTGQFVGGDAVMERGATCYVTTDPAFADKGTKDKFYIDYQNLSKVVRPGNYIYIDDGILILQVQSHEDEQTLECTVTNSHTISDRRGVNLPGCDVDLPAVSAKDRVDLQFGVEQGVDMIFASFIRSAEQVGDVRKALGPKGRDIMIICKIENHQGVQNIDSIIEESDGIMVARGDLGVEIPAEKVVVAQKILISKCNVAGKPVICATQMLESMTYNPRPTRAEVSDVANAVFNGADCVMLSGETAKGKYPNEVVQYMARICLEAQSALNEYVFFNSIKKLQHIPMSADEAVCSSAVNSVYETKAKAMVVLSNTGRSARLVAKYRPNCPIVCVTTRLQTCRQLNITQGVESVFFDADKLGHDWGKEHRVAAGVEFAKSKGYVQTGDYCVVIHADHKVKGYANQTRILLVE
Chain of 3',5'-cyclic-AMP phosphodiesterase 4B (Homo sapiens) (Q07343 whole entry, looked up): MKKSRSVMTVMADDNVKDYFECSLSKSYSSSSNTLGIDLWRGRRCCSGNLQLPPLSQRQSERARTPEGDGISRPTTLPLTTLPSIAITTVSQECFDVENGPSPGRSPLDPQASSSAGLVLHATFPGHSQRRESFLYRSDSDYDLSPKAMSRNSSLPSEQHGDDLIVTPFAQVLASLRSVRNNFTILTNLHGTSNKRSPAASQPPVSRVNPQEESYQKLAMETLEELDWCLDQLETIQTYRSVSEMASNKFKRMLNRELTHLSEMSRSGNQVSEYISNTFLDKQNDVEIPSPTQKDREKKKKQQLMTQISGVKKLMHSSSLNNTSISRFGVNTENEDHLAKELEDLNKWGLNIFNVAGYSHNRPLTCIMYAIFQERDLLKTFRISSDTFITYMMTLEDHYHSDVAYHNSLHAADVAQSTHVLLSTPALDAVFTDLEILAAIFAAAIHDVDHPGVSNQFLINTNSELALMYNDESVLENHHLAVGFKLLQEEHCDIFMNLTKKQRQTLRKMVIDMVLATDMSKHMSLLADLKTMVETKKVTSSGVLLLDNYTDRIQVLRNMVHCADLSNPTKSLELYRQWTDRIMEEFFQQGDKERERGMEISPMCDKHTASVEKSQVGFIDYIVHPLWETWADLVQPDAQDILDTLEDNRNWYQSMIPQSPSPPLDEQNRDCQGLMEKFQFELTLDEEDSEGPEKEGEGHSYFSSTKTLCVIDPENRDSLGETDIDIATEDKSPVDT
Chain of Pyruvate kinase PKM (Homo sapiens) (P14618 whole entry, looked up): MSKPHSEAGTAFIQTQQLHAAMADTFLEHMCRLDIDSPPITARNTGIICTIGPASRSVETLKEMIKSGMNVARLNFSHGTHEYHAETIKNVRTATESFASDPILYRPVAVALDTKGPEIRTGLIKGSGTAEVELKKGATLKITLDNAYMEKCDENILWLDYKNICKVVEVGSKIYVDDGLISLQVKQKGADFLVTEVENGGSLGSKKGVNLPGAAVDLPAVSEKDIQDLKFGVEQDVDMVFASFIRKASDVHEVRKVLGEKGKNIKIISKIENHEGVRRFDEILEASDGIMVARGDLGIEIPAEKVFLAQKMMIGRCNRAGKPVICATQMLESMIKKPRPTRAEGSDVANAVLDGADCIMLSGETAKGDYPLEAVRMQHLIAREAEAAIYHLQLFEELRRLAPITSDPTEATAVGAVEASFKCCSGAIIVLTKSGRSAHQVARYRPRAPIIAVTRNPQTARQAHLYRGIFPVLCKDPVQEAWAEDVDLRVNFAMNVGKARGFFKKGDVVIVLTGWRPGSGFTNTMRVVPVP
Chain of Guanine nucleotide-binding protein G(i) subunit alpha-1 (Homo sapiens) (P63096 whole entry, looked up): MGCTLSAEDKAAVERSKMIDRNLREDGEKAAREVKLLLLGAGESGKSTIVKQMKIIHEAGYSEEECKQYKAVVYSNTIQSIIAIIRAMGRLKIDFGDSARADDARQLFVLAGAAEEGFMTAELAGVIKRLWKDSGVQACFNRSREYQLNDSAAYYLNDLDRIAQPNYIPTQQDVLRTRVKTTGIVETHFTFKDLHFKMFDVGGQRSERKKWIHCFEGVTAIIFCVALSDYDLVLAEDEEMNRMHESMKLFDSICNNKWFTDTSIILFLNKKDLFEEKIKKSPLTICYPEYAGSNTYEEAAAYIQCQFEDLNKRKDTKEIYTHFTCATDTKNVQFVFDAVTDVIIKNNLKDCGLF
Chain of Cytochrome P450 3A4 (Homo sapiens) (P08684 whole entry, looked up): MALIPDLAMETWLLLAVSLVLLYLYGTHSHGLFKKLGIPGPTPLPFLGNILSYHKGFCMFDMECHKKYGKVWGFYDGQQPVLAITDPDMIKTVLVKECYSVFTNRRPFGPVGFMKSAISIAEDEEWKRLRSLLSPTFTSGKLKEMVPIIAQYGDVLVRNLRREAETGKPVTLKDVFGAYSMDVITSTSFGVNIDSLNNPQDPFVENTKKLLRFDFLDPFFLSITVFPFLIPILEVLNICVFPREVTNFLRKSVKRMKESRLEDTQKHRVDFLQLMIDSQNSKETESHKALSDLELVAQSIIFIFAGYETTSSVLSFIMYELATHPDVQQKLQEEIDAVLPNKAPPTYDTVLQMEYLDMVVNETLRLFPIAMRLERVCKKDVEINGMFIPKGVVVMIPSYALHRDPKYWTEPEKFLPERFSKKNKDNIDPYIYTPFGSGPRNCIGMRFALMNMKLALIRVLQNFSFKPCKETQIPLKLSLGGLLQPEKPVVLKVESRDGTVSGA
Chain of Muscarinic acetylcholine receptor M1 (Rattus norvegicus) (P08482 whole entry, looked up): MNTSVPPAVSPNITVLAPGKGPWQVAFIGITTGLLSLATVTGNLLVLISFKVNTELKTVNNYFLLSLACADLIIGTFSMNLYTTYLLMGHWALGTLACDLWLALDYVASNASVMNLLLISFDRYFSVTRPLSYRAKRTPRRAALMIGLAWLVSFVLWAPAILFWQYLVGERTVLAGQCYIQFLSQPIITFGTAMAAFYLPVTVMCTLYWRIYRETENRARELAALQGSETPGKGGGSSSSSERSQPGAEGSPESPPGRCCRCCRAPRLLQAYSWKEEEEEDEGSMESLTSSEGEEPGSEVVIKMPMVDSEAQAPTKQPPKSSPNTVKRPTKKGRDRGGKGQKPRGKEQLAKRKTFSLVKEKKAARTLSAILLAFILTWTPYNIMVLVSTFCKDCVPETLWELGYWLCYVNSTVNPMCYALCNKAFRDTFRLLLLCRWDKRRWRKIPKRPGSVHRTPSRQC

O=c1[nH]c(=O)n([C@H]2C[C@H](O)[C@H](CO)O2)cc1/C=C\Br
inactive: activity change, negative = inhibition [1] -6.02% [at 38 µM] | activity change, negative = inhibition [2] 3.97% [at 38 µM] | activity, negative = inhibition [3] 6.62% [at 38 µM] | Potency [4] > 46 µM | Potency [5] > 46 µM | Potency [6] | Potency [7] | Potency [8] | activation [9] 0.219% | Potency [10] | Potency [11] | Potency [12] | outcome [13] | outcome [14]

O/N=C1\CCc2cc(Cl)ccc21
inactive: activity change, negative = inhibition [1] -7.29% | activity change, negative = inhibition [2] -1.82% | activity, negative = inhibition [3] 6.47% | Potency [4] > 20.6 µM

C[N+](C)(C)CCN[N@@+]1(C)CCCc2ccccc21
inactive: activity change, negative = inhibition [1] -2.74% [at 7.69 µM] | activity change, negative = inhibition [2] -8.45% [at 7.69 µM] | activity, negative = inhibition [3] 7.61% [at 7.69 µM] | Potency [4] > 46 µM | Potency [5] > 9.22 µM | activity change, negative = inhibition [6] 4.98% [at 11.4 µM] | Potency [7]

OC[C@@H]1O[C@@H](n2cnc3c(Nc4ccccc4)ncnc32)[C@@H](O)[C@H]1O
active: Potency [8] 2.24 µM | Potency [10] 3.98 µM
inactive: activity change, negative = inhibition [1] 7.84% [at 38 µM] | activity change, negative = inhibition [2] 0.0847% [at 38 µM] | activity, negative = inhibition [3] -14.3% [at 38 µM] | Potency [4] > 46 µM | Potency [5] > 46 µM | Potency [6] | Potency [7] | outcome [15] | Potency [12] | outcome [13] | outcome [14]

O=C(O)c1cc(Cl)cc(Cc2cc(Cl)cc(C(=O)O)c2O)c1O
inactive: activity change, negative = inhibition [1] 10.2% [at 7.69 µM] | activity change, negative = inhibition [2] 10.6% [at 7.69 µM] | activity, negative = inhibition [3] -2.39% [at 7.69 µM] | Potency [4] > 46 µM | Potency [5] > 9.22 µM | activity change, negative = inhibition [6] 4.28% [at 11.4 µM] | Potency [7]

COC(=O)c1cc(S(=O)(=O)N2CCOCC2)c(N2CCOCC2)cc1N1CCOCC1
inactive: activity change, negative = inhibition [1] -1.61% | activity change, negative = inhibition [2] 5.16% | activity, negative = inhibition [3] 5.81% | Potency [4] > 20.6 µM

COc1ccc(-n2c(=O)c(CCc3ccccc3)nc3cnc(N4CCNCC4)nc32)cc1
inactive: activity change, negative = inhibition [1] 4.61% [at 7.69 µM] | activity change, negative = inhibition [2] 7.43% [at 7.69 µM] | activity, negative = inhibition [3] 0.474% [at 7.69 µM] | Potency [4] > 9.22 µM | Potency [5] > 46 µM | Potency [6] | Potency [7]
active: Potency [9] 3.16 µM

Nc1ccn([C@@H]2O[C@@H](CO)[C@@H](O)[C@H]2O)c(=O)n1
inactive: activity change, negative = inhibition [1] 10.7% [at 38 µM] | activity change, negative = inhibition [2] -7.43% [at 38 µM] | activity, negative = inhibition [3] 19% [at 38 µM] | Potency [4] > 46 µM | Potency [5] > 46 µM | Potency [6] | Potency [7] | Potency [16] | Potency [17] | Potency [12] | outcome [13] | outcome [14] | outcome [18]

N[C@H](Cc1ccc(F)cc1)C(=O)O
inactive: activity change, negative = inhibition [1] 14.8% [at 38 µM] | activity change, negative = inhibition [2] -1.52% [at 38 µM] | activity, negative = inhibition [3] -8.01% [at 38 µM] | Potency [4] > 46 µM | Potency [5] > 46 µM | Potency [6] | Potency [7] | outcome [15] | Potency [10] | Potency [12] | outcome [13] | outcome [14]

CCOc1cccc(-c2nnc3sc(-c4ccc(C)cc4)nn23)c1
inactive: activity change, negative = inhibition [1] 18.5% | activity change, negative = inhibition [2] -19.6% | activity, negative = inhibition [3] 24.1% | Potency [4] > 20.6 µM

CN1C[C@@H](C(=O)N[C@]2(C)O[C@]3(O)[C@H]4CCCN4C(=O)[C@H](Cc4ccccc4)N3C2=O)C[C@H]2c3cccc4[nH]cc(c34)C[C@@H]21
inactive: activity change, negative = inhibition [1] -19.9% [at 38 µM] | activity change, negative = inhibition [2] -15.6% [at 38 µM] | activity, negative = inhibition [3] -18.4% [at 38 µM] | Potency [4] > 46 µM | Potency [5] > 46 µM | Potency [6] | Potency [7] | Potency [10] | Potency [12] | outcome [13] | outcome [14]

COc1ccc2c(c1)nc(N)n2Cc1ccccc1
inactive: activity change, negative = inhibition [1] -1.6% | activity change, negative = inhibition [2] -9.42% | activity, negative = inhibition [3] -3.55% | Potency [4] > 20.6 µM

CC(NC(=O)CSc1nnc(COc2ccccc2)o1)c1ccccc1 (stereo not drawn)
inactive: activity change, negative = inhibition [1] -6.03% | activity change, negative = inhibition [2] -0.274% | activity, negative = inhibition [3] 2.03% | Potency [4] > 20.6 µM

O=C(NCc1ccco1)c1ccc(=O)oc1
inactive: activity change, negative = inhibition [1] 13.8% | activity change, negative = inhibition [2] 6.96% | activity, negative = inhibition [3] -6.97% | Potency [4] > 20.6 µM

O=C1c2c(O)cc(O)cc2O[C@@H](c2ccc(O)c(O)c2)[C@H]1O
inactive: activity change, negative = inhibition [1] -14.3% [at 38 µM] | activity change, negative = inhibition [2] 13.3% [at 38 µM] | activity, negative = inhibition [3] -8.15% [at 38 µM] | Potency [4] > 46 µM | Potency [5] > 46 µM | Potency [6] | Potency [7] | Potency [19] | Potency [10] | Potency [12] | outcome [13] | outcome [14] | outcome [18]
active: Potency [8] 1.58 µM
